# Test results published in ChEMBL document CHEMBL3988442, “University of Dundee, Small-Polar-MMV Screening Library” (2021).
# Out of some 66,000 compounds screened, about 960 (1.5%) showed an effect of 50% or more. What follows is part of a selection rich in strong results, with near analogues and random picks from the rest.
# Tested on: Trypanosoma brucei
# Experiment: Trypanosoma brucei 72 hour study
# Type: functional, organism-based
# Set-up: scale not given: in the data most compounds retested in dose-response had high values
smiles,measurement,setting,value
COCC(=O)N1CCC2(CC1)COCCN2Cc1ccc(F)cc1.O=C(O)C(F)(F)F,Percent Effect,"30 µM, 30.03 µM",14.27%
Cc1nc(CC2CCN(Cc3ccc(CCC(C)(C)O)cc3)CC2)no1,Percent Effect,"30.3 µM, […]",-0.2557%
Cc1noc2nc(C3CCN(CC4CCCCC4)CC3)cc(C(F)F)c12.Cl,Percent Effect,"30.3 µM, […]",30.15%
CCn1nc(C)c2ccn(CC(=O)NCCCOC)c(=O)c21,Percent Effect,"30 µM, 30.03 µM",9.008%
O=C(c1cccs1)N1C[C@H]2CCC[C@@]2(COCC2CCOCC2)C1,Percent Effect,"30 µM, 30.03 µM",13.05%
O=C(c1ccncn1)N1C[C@H]2CCC[C@@]2(COCC2CCOCC2)C1,Percent Effect,"30 µM, 30.03 µM",54.31%
O=C(O)C(F)(F)F.O=C(c1ccccn1)N1C[C@H]2CCC[C@@]2(COCC2CCOCC2)C1,Percent Effect,"30 µM, 30.03 µM",14.59%
Cc1ccsc1C(=O)N1CCCN(Cc2cscn2)CC1,Percent Effect,10 µM,-20.65%
CN(C)C(=O)[C@H]1CCS(=O)(=O)[C@@H]2CN(c3ncccn3)C[C@H]12,Percent Effect,"30.3 µM, […]",-0.441%
COc1ccc(CC(=O)N2CCCN(c3ccc(C#N)cc3)CC2)cc1,Percent Effect,"30 µM, 30.03 µM",55.65%
Cc1nc(CC(=O)N2CCCN(c3ccc(C#N)cc3)CC2)cs1,Percent Effect,"30 µM, 30.03 µM",7.071%
COc1ccnc(N2CCN(C(=O)Cc3ccc(C#N)cc3)CC2)n1,Percent Effect,"30 µM, 30.03 µM",4.593%
CN1C[C@]2(CC[C@@H](C(=O)N3CCOCC3)CC2)Oc2ccccc2C1=O,Percent Effect,"30.3 µM, […]",-18.99%
CN1CCNC(=O)C12CCN(C(=O)c1ccc3[nH]c(=O)[nH]c3c1)CC2,Percent Effect,"30 µM, 30.03 µM",29.1%
Cc1ccc2[nH]c(C(=O)N3CCC4(CC3)C(=O)NCCN4C)nc2c1,Percent Effect,"30 µM, 30.03 µM",74.91%
Cc1ccc(C(=O)N2CCC3(CC2)C(=O)NCCN3C)cc1O,Percent Effect,"30 µM, 30.03 µM",-5.883%
Cn1cc(C(=O)NCc2cn3c(n2)CN(CC2CCCC2)CC3)cn1.O=C(O)C(F)(F)F.O=C(O)C(F)(F)F,Percent Effect,"30 µM, 30.03 µM",-33.28%
Cc1nc(CO[C@@H]2CN(Cc3cccs3)[C@@H]3COC[C@@H]32)cs1.O=C(O)C(F)(F)F,Percent Effect,"30 µM, 30.03 µM",-14.66%
Cc1cc(S(C)(=O)=O)c(C)c(S(=O)(=O)N2CCCC(C)C2)c1 (centres undefined),Percent Effect,"30 µM, 30.03 µM",0.7387%
O=C(O)C(F)(F)F.O=C1COC2(CCN(CC3CC3)CC2)CN1c1cncnc1,Percent Effect,"30 µM, 30.03 µM",-12.06%
Cc1ccc(CC(NC(=O)CCS(C)(=O)=O)c2ccccn2)cc1 (centres undefined),Percent Effect,"30 µM, 30.03 µM",-49.38%
CS(=O)(=O)NCC(=O)NC(Cc1ccccc1)C1CCCC1 (centres undefined),Percent Effect,"30.3 µM, […]",-60.62%
Cc1c(NC(=O)CN(C)S(C)(=O)=O)cccc1OC1CCCC1,Percent Effect,"30 µM, 30.03 µM",-55.36%
CN(CC(=O)NC(Cc1ccccc1)C1CCCC1)S(C)(=O)=O (centres undefined),Percent Effect,"30.3 µM, […]",62.9%
CS(=O)(=O)CCC(=O)NC(Cc1ccccc1)C1CC1 (centres undefined),Percent Effect,"30.3 µM, […]",70.04%
CS(=O)(=O)CCC(=O)NC1CC(c2ccccc2Cl)C1 (centres undefined),Percent Effect,"30 µM, 30.03 µM",-26.6%
CNc1nc(C)c(C(=O)N2C[C@H]3CC[C@@H]2CN(c2cnccn2)C3)s1,Percent Effect,"30 µM, 30.03 µM",-23.46%
CC1CN(C)CCN1C(=O)c1cnn(-c2cccc(Cl)c2)c1 (centres undefined),Percent Effect,"30.3 µM, […]",-22.44%
same,Percent Effect,"10 mM, 10 mM as filed; unlikely as a test dose",-40.4%
COCC1CC2(CCN(Cc3ccoc3)CC2)CN1C(C)C.O=C(O)C(F)(F)F.O=C(O)C(F)(F)F (centres undefined),Percent Effect,"30 µM, 30.03 µM",26.61%
CCN(CC)C(=O)CN1CCc2nc(C3CCNCC3)nc(NC)c2C1.Cl,Percent Effect,"30.3 µM, […]",-15.23%
CCC(=O)Nc1ccc2c(c1)C1(CCOCC1)CN2CCOC.O=C(O)C(F)(F)F,Percent Effect,"30.3 µM, […]",-49.74%
CN(Cc1ccccc1F)C(=O)Cn1cc(NC(=O)C(C)(C)C)cn1,Percent Effect,"30.3 µM, […]",-0.06216%
CC(C)NC(=O)N1CCN(CC2CC2)CC2(CNC(=O)C2)C1.O=C(O)C(F)(F)F (centres undefined),Percent Effect,"30 µM, 30.03 µM",-4.336%
COc1ccccc1C1(CNCc2cccc(O)c2)CCOCC1,Percent Effect,"30.3 µM, […]",15.56%
COc1ccccc1C1(CNCc2ccc(C#N)cc2)CCOCC1,Percent Effect,"30.3 µM, […]",29.93%
COc1ccccc1C1(CNCc2cccc(C#N)c2)CCOCC1,Percent Effect,"30.3 µM, […]",67.18%
Cc1cc(Oc2ccc(NC(=O)C3CC3)cc2)cc(C2CCNCC2)n1.Cl,Percent Effect,"30.3 µM, […]",99.81%
CC(=O)Nc1ccc(Oc2cc(C)nc(C3CCCNC3)c2)cc1.Cl (centres undefined),Percent Effect,"30.3 µM, […]",-25.31%
CC(=O)Nc1ccc(Oc2cc(C)nc(C3CCNCC3)c2)cc1.Cl,Percent Effect,"30.3 µM, […]",0.5571%
CS(=O)(=O)N1CCC(Nc2ccnc3ccc(Cl)cc23)CC1,Percent Effect,"30.3 µM, […]",-667%
COCC(=O)N1CCC(Nc2ccnc3ccc(Cl)cc23)CC1,Percent Effect,"30.3 µM, […]",-10.12%
NC(=O)CN1CCC(Nc2ccnc3ccc(Cl)cc23)CC1,Percent Effect,"30.3 µM, […]",62.45%
O=C1N(Cc2ccc(F)c(F)c2)CCCC1(O)CNCC1CCCCC1 (centres undefined),Percent Effect,"30 µM, 30.03 µM",-26.1%
CC(NC(=O)CCC(C)(C)C)C(=O)Nc1ccc(-n2cncn2)cc1 (centres undefined),Percent Effect,"30 µM, 30.03 µM",-4.525%
O=C1N(Cc2ccc(F)c(F)c2)CCCC12CCN(C1CCSCC1)C2 (centres undefined),Percent Effect,"30 µM, 30.03 µM",50.02%
O=C1N(Cc2ccc(F)c(F)c2)CCCC12CCN(C1CCCCC1)C2 (centres undefined),Percent Effect,"30 µM, 30.03 µM",6.711%
O=C1N(Cc2ccc(F)c(F)c2)CCCC12CCN(C1CCCC1)C2 (centres undefined),Percent Effect,"30 µM, 30.03 µM",-86.64%
COCCNC(=O)[C@@]12CCO[C@@H]1CCN(Cc1ccc(OC)cc1)C2.O=C(O)C(F)(F)F,Percent Effect,"30 µM, 30.03 µM",7.509%
